# Tb PYK inh – blocks Trypanosoma brucei pyruvate kinase; TbPYK enzyme, Kinase-Glo Plus ATP luminescence, 45 min; Q57TT1; hit rate 0.12% among 410,000; Potency, µM (highest dose often 76.8 µM), for inactives: at the top dose activity, negative = inhibition, usual class: inhibitors; AID 624173; also: potency is read from the fitted curve at half-maximal effect; nearly all actives have a fitted effect of over 50% in size
#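 Glycolytic pyruvate kinase of T. brucei was incubated with substrate, test compound and 130 uM ADP for 45 minutes at room temperature. Luminescent Kinase-Glo Plus signal was measured after 10 minutes.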
# Sm TGR inh – blocks Schistosoma mansoni thioredoxin glutathione reductase; Q962Y6; purified TGR, DTNB reduction, TNB absorbance 405 nm; Potency, µM (titrated, usually from 114 µM), for the others: at the top dose activity change, negative = inhibition, actives largely listed as inhibitors; hit rate 3% among 360,000; also: potency is read from the fitted curve at half-maximal effect; nearly all actives have a fitted effect of over 60% in size
#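 First, TGR (20 nM dispensed) and NADPH were mixed with compound. Second, a 15 min room-temperature incubation followed. Third, further NADPH and then DTNB were added to start the reaction. Finally, TNB absorbance was monitored kinetically.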
# HCMV inh – blocks human cytomegalovirus replication; hit rate 4.5% among 410,000; activity change, negative = inhibition, % at 57.5 µM; HFF cells, HCMV-luciferase reporter, 72 h; active compounds read low; in the data active = activity change below about -60%; inconclusive = no clear call, values can overlap the other calls; inactive = above about -39%
#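 Compounds were evaluated in HFFs infected with an HCMV luciferase reporter virus (MOI 1 PFU/cell). Luciferase in lysates collected 72 h post infection served as the replication measure.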
# FMDV antiviral – antivirals against foot and mouth disease virus; Potency, µM (highest dose often 57.9 µM), for inactives: at the highest dose activity change, negative = inhibition, most hits filed as inhibitors; hit rate 1.2% among 410,000; AID 1159524; FMDV antiviral cell-based qHTS; calls by dose curve; tested in HEK293T cells; also: read-out not given here; potency is read from the fitted curve at half-maximal effect; nearly all actives have a fitted effect of over 45% in size
# RE007 growth inh – less growth of the S. pombe RE007 Vpr strain | S. pombe RE007 Vpr strain, BacTiter-Glo ATP luminescence, 24 h | Potency, µM (highest dose often 92.2 µM), inactives show top-dose activity change, negative = less growth, hits mostly inhibitors | hit rate 0.21% among 360,000 | AID 651644; active = well fitted falling curve with a large enough effect; inconclusive = small, poorly fitted or top-dose-only effect; inactive = no such curve, though single readings can be large or run the other way; also: potency is read from the fitted curve at half-maximal effect; nearly all actives have a fitted effect of over 50% in size
#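 Fission yeast RE007 carrying one integrated HIV-1 vpr copy, seeded at OD 0.01 in PMG+AL medium with 23 nL pinned compound. Grown 24 h at 30 degrees; viability read by BacTiter-Glo luminescence after 5 min.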
# FBPA Giardia inh – blocks Giardia fructose-bisphosphate aldolase activity. purified Giardia FBPA. Potency, µM (series often up to 59.6 µM), for the others: at the highest dose activity, negative = inhibition, actives largely listed as inhibitors. hit rate 0.71% among 290,000. AID 2451; also: potency is read from the fitted curve at half-maximal effect; nearly all actives have a fitted effect of over 55% in size
# Target sequence (A8B2U2 whole entry, looked up): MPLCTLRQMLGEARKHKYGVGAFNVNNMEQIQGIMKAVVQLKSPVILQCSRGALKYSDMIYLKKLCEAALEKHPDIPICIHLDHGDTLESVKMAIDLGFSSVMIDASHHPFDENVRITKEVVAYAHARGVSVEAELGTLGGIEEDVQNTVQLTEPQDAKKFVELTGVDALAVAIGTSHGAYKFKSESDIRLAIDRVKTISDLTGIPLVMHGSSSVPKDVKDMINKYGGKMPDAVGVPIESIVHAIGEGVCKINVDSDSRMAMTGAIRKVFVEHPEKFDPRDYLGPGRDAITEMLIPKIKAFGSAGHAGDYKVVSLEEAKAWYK
#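 40 nM FBPA preincubated 10 min at RT with compound (up to 57.5 uM final), then substrate plus GAPDH/TPI/NAD/arsenate coupling and diaphorase/resazurin added. Fluorescence read after 20 min at RT, 525/598 nm.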
# Active calls of the source: *; ? = inconclusive; nt = no result given; [ ] = another dose, or the depositor's remark. Sampled rows, rich in hits. Any-hit rate of the full collection: about 7.7%. Unless noted, calls follow the shape of the dose curve; as a rule, active = well fitted curve in the direction sought with a large enough effect; inconclusive = small, poorly fitted or top-dose-only effect, or another doubt; inactive = no such curve, though single readings can be large; an effect the other way counts as inactive or inconclusive. % is scaled to controls: 0 for no effect and ±100 for the full control effect.
SMILES,Tb PYK inh,Sm TGR inh,HCMV inh,FMDV antiviral,RE007 growth inh,FBPA Giardia inh
CCc1ccc(NC(=O)c2ccc(NS(=O)(=O)c3c(C)noc3C)cc2)cc1,-2%,3%,-9,-2%,nt,nt
COc1ccc(OC(=O)N2CCOCC2)cc1,-9%,15%,65,43%,0%,9%
Cc1ccc2nc(-c3cccs3)c(Nc3ccc4c(c3)OCCO4)n2c1,0%,3%,55,54%,nt,nt
Cc1c(Cl)cccc1Nc1nc(N)nc(CSc2ncccn2)n1,10%,-5%,-94*,56%,-13%,-2%
CCN(CC)CCN1C(=O)C(O)=C(C(=O)c2cccs2)C1c1ccc(C)o1 (stereo not given),-11%,28µM*,22,56%,0%,-26%
COc1ccc(N=Nc2nc3cc(Br)c(Br)cc3n2C)c(OC)c1,-12%,45µM*,-16,31%,15%,?
C[C@H]1C[C@@H]2[C@H]3CCC4=CC(=O)C=C[C@@]4(C)[C@@]3(Cl)[C@@H](O)C[C@]2(C)[C@]1(OC(=O)c1ccco1)C(=O)CCl,3%[33.2 µM],nt,nt,nt,nt,-1%[21.7 µM]
CCn1c(SCC(=O)Nc2nc(-c3ccccc3)cs2)nnc1-c1ccccc1O,-9%,-28%,1,35µM*,27%,-10%
O=C1Nc2ccccc2C1(O)c1ccccc1 (stereo not given),-19%,-6%,-16,-16%,45%,-5%
S=C(NCCSCc1ccc(Cl)cc1Cl)Nc1ccccc1,1%,-5%,-62*,?,?,-1%
O=C(c1cccnc1)N1CC(=O)N2[C@@H](CO)[C@H](c3ccc(Br)cc3)[C@@H]2C1,nt,nt,4,nt,nt,nt
Cc1nnc(SCc2cc(=O)oc3ccc4ccccc4c23)n1Cc1ccccc1,3%,-19%,0,-12%,4%,-10%
COc1ccccc1C(=O)NC(=S)Nc1ccc(NC(=O)c2cccs2)cc1,-9%,-29%,-67*,?,0%,5%
COC(=O)c1cccc(NC(=O)Nc2ccc(Cl)cc2)c1,0%,7%,-67*,5%,9%,2%
CCn1c2ccccc2c2cc(CN3CCN(Cc4cc(OC)ccc4O)CC3)ccc21,-12%,-27%,15,-25%,-20%,?
N=c1n(CC(=O)c2ccc([N+](=O)[O-])cc2)c2ccccc2n1Cc1ccccc1,-4%,8%,-83*,-15%,-34%,1%
COc1ccc2c(c1)sc1ncc(C(=O)NCc3cccc(C)c3)c(=O)n12,0%,8%,-3,-7%,nt,nt
C#CCOCCOCCOCCNc1nc(N2CCN(C(=O)[C@H](CCC(=O)O)n3cc(C(N)CC(C)C)nn3)CC2)nc(N2CCN(C(=O)[C@H](CCC(=O)O)n3cc(C(N)[C@H](C)CC)nn3)CC2)n1 (stereo not given in full),0%,32µM*,nt,-8%,7%,-10%
O=C(OCc1ccc(F)cc1)c1cccnc1Cl,-1%,1%,-60*,-23%,4%,13%
C=CCn1c(NS(=O)(=O)c2ccccc2)c(S(=O)(=O)c2ccc(C)cc2)c2nc3ccccc3nc21,-4%,?,62,?,-15%,0.14µM*
COc1ccccc1[C@]1(C)ON(c2ccccc2C(F)(F)F)C1=O,2%,0%,-1,?,11%,nt
COc1ccccc1CNC(=O)C1CCCN(c2nc3ccccc3n3cccc23)C1 (stereo not given),-5%,-3%,-11,-23%,nt,nt
Cc1ccccc1Cn1nnc2c1C(=O)c1ccccc1C2=O,7%,nt,80,-2%,7%,nt
Cc1ccc(-n2nnnc2CNC(=O)c2cc(C(F)(F)F)cc(C(F)(F)F)c2)cc1C,2%,0%,-2,?,nt,nt

# Source: PubChem BioAssay (National Center for Advancing Translational Sciences (NCATS))
